# Measurements taken from the supplement of paper PMC12645437, “Orthogonal IMiD-Degron Pairs Induce Selective Protein Degradation in Cells” (ACS Chemical Biology, 2025).
# Whole data set: some 8,300 sequences, median “log2 fold change of degron read counts, EGFP-low vs EGFP+ sorted cells (limma voom), compound-induced degradation” near -1.1, cut for the highest 2% near 3.2. What follows is part of a selection rich in the highest values, with near analogues and random picks from the rest.
# Target: T1, CRBN, Q96SW2
# T1 chain: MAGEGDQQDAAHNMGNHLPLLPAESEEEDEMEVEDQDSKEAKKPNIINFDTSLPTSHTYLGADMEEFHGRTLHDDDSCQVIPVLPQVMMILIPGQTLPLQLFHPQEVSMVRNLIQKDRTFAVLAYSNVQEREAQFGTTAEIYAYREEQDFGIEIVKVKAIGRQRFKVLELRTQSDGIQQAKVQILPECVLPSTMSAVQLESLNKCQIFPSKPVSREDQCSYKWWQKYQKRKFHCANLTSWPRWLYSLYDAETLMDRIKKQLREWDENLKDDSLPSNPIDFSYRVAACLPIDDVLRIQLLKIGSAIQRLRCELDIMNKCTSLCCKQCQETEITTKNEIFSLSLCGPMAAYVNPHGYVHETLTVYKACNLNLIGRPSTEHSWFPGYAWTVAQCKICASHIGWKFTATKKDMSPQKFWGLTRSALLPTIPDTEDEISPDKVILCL
# Assay: log2 fold change of degron read counts, EGFP-low vs EGFP+ sorted cells (limma voom), compound-induced degradation; higher = more compound-induced degradation of the degron-EGFP fusion; degrons are variants of IKZF1/3 zinc finger 2; compound dose not given here
# Conditions: Jurkat, 18 h
# [1] = compound: compound 19 (5-tert-butyl-thalidomide)
# [2] = compound: compound 22 (5-morpholino-thalidomide)
# [3] = compound: compound 33 (diphenyl IMiD analogue)
# 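Also: pooled lentiviral library of zinc finger degron-EGFP fusions in mCherry-positive Jurkat cells, FACS-sorted after compound exposure, with degron abundance counted by next-generation sequencing.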
sequence,measurement,setting,value
"FCCEICGRVFTQKGNLLRHIKL [46F_47C_49E_50I_52G_53R_54V_55F_67L_, Q9UKT9]",log2 fold change of degron read counts,[1],-1.06
same,log2 fold change of degron read counts,[2],-1.44
same,log2 fold change of degron read counts,[3],-0.0327
same,log2 fold change of degron read counts,compound: thalidomide,-0.334
"FACEICGASFTQKGNLLRHIKL [46F_47A_49E_50I_52G_53A_54S_55F_67L_, Q9UKT9]",log2 fold change of degron read counts,[1],3.67
same,log2 fold change of degron read counts,[2],2.8
same,log2 fold change of degron read counts,[3],0.948
same,log2 fold change of degron read counts,compound: thalidomide,1.06
"FFCEICGHSFTQKGNLLRHIKL [46F_47F_49E_50I_52G_53H_54S_55F_67L_, Q9UKT9]",log2 fold change of degron read counts,[1],-2.6
same,log2 fold change of degron read counts,[2],-2.19
same,log2 fold change of degron read counts,[3],-2.73
same,log2 fold change of degron read counts,compound: thalidomide,-2.65
"FRCEICGASFTQKGNLLRHIKL [46F_47R_49E_50I_52G_53A_54S_55F_67L_, Q9UKT9]",log2 fold change of degron read counts,[1],2.38
same,log2 fold change of degron read counts,[2],1.52
same,log2 fold change of degron read counts,[3],2.01
same,log2 fold change of degron read counts,compound: thalidomide,2.12
"FWCEICGASFTQKGNLLRHIKL [46F_47W_49E_50I_52G_53A_54S_55F_67L_, Q9UKT9]",log2 fold change of degron read counts,[1],3.83
same,log2 fold change of degron read counts,[2],3.81
same,log2 fold change of degron read counts,[3],2.56
same,log2 fold change of degron read counts,compound: thalidomide,1.42
"FVCEICGASFTQKGNLLRHIKL [46F_47V_49E_50I_52G_53A_54S_55F_67L_, Q9UKT9]",log2 fold change of degron read counts,[1],1.36
same,log2 fold change of degron read counts,[2],2.28
same,log2 fold change of degron read counts,[3],1.92
same,log2 fold change of degron read counts,compound: thalidomide,3
"FFCEICGASFTQKGNLLRHIKL [46F_47F_49E_50I_52G_53A_54S_55F_67L_, Q9UKT9]",log2 fold change of degron read counts,[1],3.6
same,log2 fold change of degron read counts,[2],3.72
same,log2 fold change of degron read counts,[3],2.31
same,log2 fold change of degron read counts,compound: thalidomide,1.63
"FLCEICGASFTQKGNLLRHIKL [46F_47L_49E_50I_52G_53A_54S_55F_67L_, Q9UKT9]",log2 fold change of degron read counts,[1],1.8
same,log2 fold change of degron read counts,[2],-0.0236
same,log2 fold change of degron read counts,[3],1.14
same,log2 fold change of degron read counts,compound: thalidomide,1.42
"FECEICGASFTQKGNLLRHIKL [46F_47E_49E_50I_52G_53A_54S_55F_67L_, Q9UKT9]",log2 fold change of degron read counts,[1],2.12
same,log2 fold change of degron read counts,[2],-0.516
same,log2 fold change of degron read counts,[3],1.74
same,log2 fold change of degron read counts,compound: thalidomide,2.43
"FNCEICGASFTQKGNLLRHIKL [46F_47N_49E_50I_52G_53A_54S_55F_67L_, Q9UKT9]",log2 fold change of degron read counts,[1],3.43
same,log2 fold change of degron read counts,[2],1.63
same,log2 fold change of degron read counts,[3],0.778
same,log2 fold change of degron read counts,compound: thalidomide,0.457
"FTCEICGASFTQKGNLLRHIKL [46F_47T_49E_50I_52G_53A_54S_55F_67L_, Q9UKT9]",log2 fold change of degron read counts,[1],2.27
same,log2 fold change of degron read counts,[2],3.03
same,log2 fold change of degron read counts,[3],2.5
same,log2 fold change of degron read counts,compound: thalidomide,3
"FICEICGASFTQKGNLLRHIKL [46F_47I_49E_50I_52G_53A_54S_55F_67L_, Q9UKT9]",log2 fold change of degron read counts,[1],0.541
same,log2 fold change of degron read counts,[2],2.73
same,log2 fold change of degron read counts,[3],2.39
same,log2 fold change of degron read counts,compound: thalidomide,2.95
"FECNQCGAGFTQKGNLLRHIKL [46F_47E_49N_50Q_52G_53A_54G_55F_67L_, Q9UKT9]",log2 fold change of degron read counts,[1],-2.2
same,log2 fold change of degron read counts,[2],-2.79
same,log2 fold change of degron read counts,[3],-2.43
same,log2 fold change of degron read counts,compound: thalidomide,-2.17
"LLCNQCGFQCTQKGNLLRHIKL [46L_47L_49N_50Q_52G_53F_54Q_55C_67L_, Q9UKT9]",log2 fold change of degron read counts,[1],-2.02
same,log2 fold change of degron read counts,[2],-1.96
same,log2 fold change of degron read counts,[3],-2.15
same,log2 fold change of degron read counts,compound: thalidomide,-1.68
"FQCNVCGAYFTQKGNLLRHIKL [46F_47Q_49N_50V_52G_53A_54Y_55F_67L_, Q9UKT9]",log2 fold change of degron read counts,[1],-2.25
same,log2 fold change of degron read counts,[2],-1.8
same,log2 fold change of degron read counts,[3],-0.854
same,log2 fold change of degron read counts,compound: thalidomide,1.41
"FICEICGHAFTQKGNLLRHIKL [46F_47I_49E_50I_52G_53H_54A_55F_67L_, Q9UKT9]",log2 fold change of degron read counts,[1],-3.32
same,log2 fold change of degron read counts,[2],-2.94
same,log2 fold change of degron read counts,[3],-2.31
same,log2 fold change of degron read counts,compound: thalidomide,-1.67
"FRCDQCGACFTQKGNLLRHIKL [46F_47R_49D_50Q_52G_53A_54C_55F_67L_, Q9UKT9]",log2 fold change of degron read counts,[1],-2.93
same,log2 fold change of degron read counts,[2],-3.5
same,log2 fold change of degron read counts,[3],-1.12
same,log2 fold change of degron read counts,compound: thalidomide,-2.52
"FHCEICGHSFTQKGNLLRHIKL [46F_47H_49E_50I_52G_53H_54S_55F_67L_, Q9UKT9]",log2 fold change of degron read counts,[1],-2.93
same,log2 fold change of degron read counts,[2],-3.88
same,log2 fold change of degron read counts,[3],-2.79
same,log2 fold change of degron read counts,compound: thalidomide,-3.22
